Test results: PubChem BioAssay (EPA / NIEHS)
Active and inactive are the calls of the source. Rule for the calls: active = hit-call score of the fitted dose curve at least 0.9, where 1 is the maximum; inactive = score below 0.9.

Test: ATG_ISRE_CIS: Attagene CIS-FACTORIAL HepG2 Assay for human Interferon Regulatory Factor 1 (IRF1) binding to an Interferon-Stimulated Response Element (ISRE) (AID 2282948)
Conditions: HepG2 ISRE cis-reporter (Attagene), mRNA transcription readout; actives raise or lower the signal
How it was run: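 Cell-based cis-reporter assay; HepG2; 24 h exposure; reporter mRNA by RT-PCR plus capillary electrophoresis fluorescence; activity in either direction scored relative to DMSO.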

Row | SMILES | AC50 | outcome
1 | Nc1ccc(N=Nc2ccccc2)cc1 | 57.2 µM (active) | 
2 | N#CC(Br)(Br)C(N)=O |  | inactive
3 | OCCOCCO |  | inactive
4 | CC(C)(OOC(C)(C)c1ccccc1)c1ccccc1 | 100 µM (active) | 
5 | CCC(C)c1ccc(O)cc1 (stereo not drawn) |  | inactive
6 | Cc1cc(N=Nc2ccccc2C)ccc1N |  | inactive
7 | CCC12COCN1COC2 |  | inactive
8 | CCCCCCCCn1sccc1=O | 17.6 µM (active) | 
9 | CCCCOC(=O)c1ccccc1C(=O)OCc1ccccc1 |  | inactive
10 | COC(=O)Nc1nc2ccccc2[nH]1 |  | inactive
11 | CC(C)(C)OOC(C)(C)CCC(C)(C)OOC(C)(C)C |  | inactive
12 | O=C1CCCO1 |  | inactive
13 | CCC[CH2][Sn]([Cl])([CH2]CCC)[CH2]CCC | 0.611 µM (active) | 
14 | [O-][Cl+]O |  | inactive
15 | ClCCOCCCl |  | inactive
16 | CC(C)(C)OOC(=O)c1ccccc1 |  | inactive
17 | c1ccc(NNc2ccccc2)cc1 |  | inactive
18 | Cc1ccc(N=C=O)cc1N=C=O |  | inactive
19 | c1ccc2c(c1)-c1cccc3cccc-2c13 |  | inactive
20 | Cc1cccc(N)c1N |  | inactive
21 | Clc1ccc(C(c2ccc(Cl)cc2)C(Cl)(Cl)Cl)cc1 | 62.2 µM (active) | 
22 | CN(C)c1ccc(C(=O)c2ccc(N(C)C)cc2)cc1 |  | inactive
23 | COC(=O)c1ccccc1N |  | inactive
24 | O=C(N[C@H](c1ccccc1)[C@@H]1CN2CCC1CC2)c1c(Cl)ccc(C(F)(F)F)c1Cl |  | inactive
25 | CN(C)c1ccccc1 |  | inactive
26 | O=[N+]([O-])c1ccc(Oc2ccc(Cl)cc2Cl)cc1 |  | inactive
27 | CCCCCCCCOC(=O)c1ccc(C(=O)OCCCCCCCC)c(C(=O)OCCCCCCCC)c1 |  | inactive
28 | COP(=S)(OC)SCN1C(=O)c2ccccc2C1=O |  | inactive
